Experimental data taken from PubChem BioAssay AID720517 (National Center for Advancing Translational Sciences (NCATS), 2013).
Inconclusive results are not listed. Unmarked numbers belong to inactive results. Calls come from the whole dose curve; as a rule, active = well fitted activation curve with a large enough effect; inconclusive = small, poorly fitted or top-dose-only effect; inactive = flat fitted curve, though single readings scatter.

experiment: qHTS for Inhibitors of Cell Surface uPA Generation: FP59 Counterscreen for Cherry-picked Compounds; conditions: FP59 anthrax toxin cytotoxicity counterscreen, cells; series mostly up to 115 µM; activity (protection from FP59): at the top concentration; note: 0% is about no effect

| Structure (SMILES) | activity (protection from FP59) |
| --- | --- |
| CC(C)CNC(=O)COC(=O)CCC(=O)c1cccs1 | -1.36% |
| COC(=O)[C@@]1(Cc2ccc(F)cc2)[C@H]2c3cc(C(=O)N(C)C)n(Cc4c(CO)[nH]cc(C)c4=O)c3C[C@H]2CN1C(=O)c1ccccc1 | -1.32% |
| CCC(NC(=O)Cc1c(C)c2c(cc(C)c3c(C)c(C)oc32)oc1=O)C(=O)O (stereo not given) | -1.44% |
| COc1cc(/C=C(/C#N)C(=O)Nc2ccccc2)ccc1OCc1ccc(C(=O)O)cc1 | 0.218% |
| COc1ccccc1NS(=O)(=O)c1cc(NC(=O)CCc2nc3ccccc3c(=O)[nH]2)ccc1C | -1.09% |
| CCCCCN(C(=O)CCC(=O)OCCOc1cccc(Cl)c1)c1c(N)n(CCCC)c(=O)[nH]c1=O | -1.02% |
| COc1cc(/C=N/NC(=O)c2ccncc2)ccc1O | -1.39% |
| COc1cc(CCC(=O)OCC(=O)NCc2ccccc2)cc(OC)c1OC | 0.669% |
| CCN(c1ccccc1)S(=O)(=O)c1ccc(NC(=O)c2ccco2)cc1 | 0.139% |
| CCC(CC)Nc1ccc(C(CC(N)=O)NC(=O)Cc2ccc(Br)cc2)cc1[N+](=O)[O-] (stereo not given) | -0.93% |
| Cc1cccc(NC(=O)C2CCCN(S(=O)(=O)c3ccc4[nH]c(=O)ccc4c3)C2)c1 (stereo not given) | -1.46% |
| Cc1cccn2c(CNCC(C)Oc3cccnc3)c(C(=O)N3CCOCC3)nc12 (stereo not given) | -1.42% |
| O=C(Nc1ccnn1C1CCN(CCCC2CCCC2)CC1)c1ccccc1 | -1.38% |
| CCc1nc(SCC(N)=O)c2c(=O)n(C)c(=O)n(C)c2n1 | -1.48% |
| CCOc1ccc(NS(=O)(=O)c2ccc(C(=O)N3CCC3)cc2)cc1 | -0.726% |
| C=C(C(=O)O)C1CCC2(C)CCCC(C)(O)C2C1 (stereo not given) | -1.31% |
| Cc1nc(NC(=O)CSc2nnc(C3CC3)n2C)sc1C(=O)N(C)C | -1.35% |
| Cc1c(C(=O)N2CCN(S(=O)(=O)c3cccs3)CC2)oc2ccc(F)cc12 | -1.4% |
| C/C(=N\NC(=O)c1ccccc1)c1c(C)[nH]n(-c2ccccc2)c1=O | -0.532% |
| O=C(NCc1ccc2c(c1)OCO2)c1ccccn1 | 0.0685% |

| Structure (SMILES) | activity (protection from FP59) |
| --- | --- |
| CCOC(=O)N1CCN(C(=O)c2ccc3c(c2)sc2nc(-c4ccc(OC)cc4)cn23)CC1 | -1.38% |
| Cc1cc(-c2ccccc2)nc(N/N=C/c2ccc(N(C)C)cc2)n1 | -1.45% |
| O=C(CN1CCCC1)Nc1cccc(Cl)c1Cl | -1.42% |
| CC(NC(=O)C1CCC(C(=O)NC(C)c2ccccc2)CC1)c1ccccc1 (stereo not given) | -1.03% |
| [N-]=[N+]=NC1C[C@H](n2ccc(=O)[nH]c2=O)O[C@@H]1CO (stereo not given in full) | -1.11% |
| CC(C)NCC1CCc2cc(CO)c([N+](=O)[O-])cc2N1 (stereo not given) | -1.37% |
| O=S(=O)(NCC(c1cccnc1)N1CCOCC1)c1ccccc1 (stereo not given) | -1.32% |
| NC(=O)c1cc2ccncc2c2ccccc12 | 0.728% |
| COCCn1c(SCC(=O)Nc2ccc(F)cc2)nc2ccccc2c1=O | -1.36% |
| CCOc1ccccc1N(CC(=O)Nc1ccc(OC)cc1)S(=O)(=O)c1ccccc1 | 7.21% |
| CC(C)Cn1cnc2c1c(=O)[nH]c(=O)n2Cc1ccccc1 | -1.24% |
| Cc1nc(SCC(=O)NCCN2C(=O)CSC2=O)nc(C)c1C | -1.33% |
| CCOC(=O)c1c(NC(=O)CC2SC(N)=NC2=O)sc2c1CCC(C)C2 (stereo not given) | 0.548% |
| CCN(CC)CCCNC(=O)c1cn(C)c(=O)c2c1c1ccccc1n2C | -1.3% |
| NC(=O)CC[C@H](NC(=O)c1ccc(F)cc1)C(=O)OCC(=O)Nc1c(F)c(F)c(F)c(F)c1F | -1.38% |
| Cc1cc(COc2ccccc2)oc1C(=O)O | -1.48% |
| O=C(Cc1n[nH]c(=O)c2ccccc12)Nc1cccc(S(=O)(=O)N2CCCCCC2)c1 | 0.793% |
| O=C(CSc1ccc(Cl)cc1)N1CCCC1 | -1.54% |
| c1csc(CN2CCOCC2)c1 | -1.39% |
| O=C1C=C(NNC(=O)c2ccncc2)CC(c2ccccc2)C1 (stereo not given) | -0.302% |
